Out of some 16,000 compounds screened, about 4,000 (25%) were called active. Inconclusive results (about 26%) are left out. Calls follow the shape of the dose curve; as a rule, active = well fitted curve in the direction sought with a large enough effect; inconclusive = small, poorly fitted or top-dose-only effect, or effect the other way; inactive = no such curve, though single readings can be large or run the other way. These entries were drawn from the full list.
biological target: Cytochrome P450 2C9 (Homo sapiens) (UniProt P11712); assay: Cytochrome panel assay with activity outcomes; conditions: recombinant CYP, pro-luciferin dealkylation, luminescence, p450-cyp2c9; series mostly up to 57.1 µM; activity, negative = inhibition: at the top concentration
Sequence (P11712 whole entry, looked up): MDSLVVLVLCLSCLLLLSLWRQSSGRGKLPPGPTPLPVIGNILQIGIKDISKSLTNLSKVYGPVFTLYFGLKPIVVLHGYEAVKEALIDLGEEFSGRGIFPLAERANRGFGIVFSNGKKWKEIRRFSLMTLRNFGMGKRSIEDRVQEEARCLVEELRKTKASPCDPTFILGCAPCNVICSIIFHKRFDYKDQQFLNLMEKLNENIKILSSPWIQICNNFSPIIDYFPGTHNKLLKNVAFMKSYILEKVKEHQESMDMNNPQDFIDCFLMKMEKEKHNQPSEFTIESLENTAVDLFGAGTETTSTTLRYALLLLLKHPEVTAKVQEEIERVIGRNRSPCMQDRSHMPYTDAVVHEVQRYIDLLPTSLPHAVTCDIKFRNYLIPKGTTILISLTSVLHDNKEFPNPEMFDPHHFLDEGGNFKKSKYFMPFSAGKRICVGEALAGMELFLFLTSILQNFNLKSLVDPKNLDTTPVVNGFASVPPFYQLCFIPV
% is scaled to controls: 0 for no effect and ±100 for the full control effect.

AC50, active:
COc1ccc(CC(=O)Nc2cccc(/C(C)=N/NC(=O)c3cccc([N+](=O)[O-])c3)c2)cc1 1.58 µM, COc1ccc(CCNc2cc(-c3ccccc3)nc3ncnn23)cc1 5.62 µM, O=C1C2CCCN2c2ccc(S(=O)(=O)N3CCOCC3)cc2N1Cc1cccc(C(F)(F)F)c1 (stereo not drawn) 5.01 µM, Cc1ccc(C(=O)NC(=S)NCC2CCCO2)cc1 (stereo not drawn) 7.94 µM, CSc1nc(Sc2cccc(Cl)c2)c2ccccc2n1 0.251 µM, CCc1ccccc1NC(=O)CSc1nc(-c2ccccc2)nn1C(=O)c1cccc([N+](=O)[O-])c1 0.447 µM, CCCn1nc2cc(C(=O)NCCCCc3ccccc3)ccc2c1OCC 12.6 µM, O=C(CNC(=O)c1ccco1)OC(C(=O)c1ccccc1)c1ccccc1 (stereo not drawn) 25.1 µM, O=S(=O)(c1ccc(F)cc1)n1ccc(-c2cnc(-c3ccccc3)s2)n1 7.94 µM, CCOC(=O)c1oc2ccccc2c1NC(=O)c1ccc(S(=O)(=O)N(C)C)cc1 0.562 µM, CC(/C=C1\N=C(SCc2ccccc2Cl)SC1=O)=C\c1ccccc1 1.58 µM, COc1ccc(-c2ccc(=O)n(CC(=O)Nc3nnc(C(C)C)s3)n2)cc1OC 14.1 µM, CCc1noc(N)c1C(=O)Nc1ccc(F)c(Cl)c1 14.1 µM, CN(Cc1ccccc1)c1nc(-c2ccc([N+](=O)[O-])cc2)nc2ccccc12 0.501 µM, CCCc1ccc(C2C3=C(CC(C)(C)CC3=O)NC3=C2C(=O)c2ccccc23)cc1 (stereo not drawn) 7.94 µM, FC(F)(F)c1cc(-c2ccco2)nc(NCc2cccs2)n1 3.55 µM, Nc1nc(Sc2ccc([N+](=O)[O-])c3nonc23)c2[nH]cnc2n1 3.16 µM

AC50, inactive:
CCOC(=O)Nc1ccc2c(c1)N(C(=O)CCN1CCN(C)CC1)c1ccccc1S2

activity, negative = inhibition, inactive:
CC(=O)NCCNc1ncnc2ccc(-c3ccccc3C#N)cc12 -2.36% [at 2.29 µM], CCOC(=O)NNc1nncc2ccccc12 -3.9% [at 25.6 µM], C=CCn1c(NCc2ccccc2)nc2ccccc21 21.7%, COc1ccc(CNc2ncncc2-c2cccc(C#N)c2)c(OC)c1 -28.7% [at 2.29 µM], CC(=O)NCCNc1cc(-c2ccccc2C(F)(F)F)ncn1 -3.9% [at 2.29 µM], FC(F)(F)c1cnc(N2CCC(=NOCc3ccc(Cl)cc3)CC2)c(Cl)c1 -12.2%, CN(C)c1ncc2nc(-c3cc(F)cc(F)c3)c(=O)n(CCc3ccccc3)c2n1 7.62%, COc1ccc(-c2nc3cnc(N4CCN(C)CC4)nc3n(Cc3ccc(F)cc3)c2=O)cc1 18.1%, C/C(=C\C1CCCCC1)C(NC(=O)c1ccc(C(F)(F)F)cc1)c1ccc(-c2ccccc2)cc1 (stereo not drawn) 17.2%, Cc1cc(C)nc(SCC(=O)N/N=C\c2sccc2C)n1 -15.8%, Cc1occc1C(=O)NNC(=O)c1ccc(F)cc1 -15.1%, CN(C)C(=O)c1ccc(-c2cncnc2N2CCNCC2)cc1 7.11% [at 2.29 µM], C[C@@]12CCC(=O)C=C1CC[C@@H]1[C@@H]2[C@H](O)C[C@]2(C)[C@@H]1CC[C@]2(O)C(=O)CO -1.37% [at 25.6 µM], CC[C@@H]1OC(=O)[C@H](C)[C@H](O[C@@H]2C[C@](C)(OC)[C@H](O)[C@H](C)O2)[C@H](C)[C@H](O[C@@H]2O[C@@H](C)C[C@@H](N(C)C)[C@@H]2O)[C@](C)(O)C[C@H](C)[C@@H]2N[C@H](COCCOC)O[C@H]([C@@H]2C)[C@]1(C)O 14.7% [at 25.6 µM], O=C(c1csnn1)N1CCC2(CCN(Cc3nccs3)CC2)CC1 2.1%, CC(=O)Nc1ccc([N+](=O)[O-])cn1 9.45%, O=C(CCN1C(=O)c2ccccc2C1=O)Oc1ccc2ccccc2c1 -2.31%, Nc1nc(Nc2ccccc2)nc2c1ncn2[C@@H]1O[C@@H](CO)[C@H](O)[C@@H]1O -3.52%, Cc1cccc(CNc2ncncc2-c2ccc3c(c2)OCO3)c1 -20.1% [at 2.29 µM], COc1cccc(Nc2ncc3nc(C)c(=O)n(CCC#N)c3n2)c1 -1.51%, C[N+]1(C)CCO[C@](O)(c2ccccc2)C1 3.31% [at 11.4 µM], O=C(O)CC12C[C@H]3C[C@@H](CC(O)(C3)C1)C2 -4.71% [at 11.4 µM], COc1ccc(C2C(C(=O)N3CCN(C)CC3)c3ccccc3C(=O)N2C2CCCCC2)cc1 (stereo not drawn) -14%, C/C=C\C[C@@H](C)[C@@H](O)[C@H]1C(=O)N[C@@H](CC)C(=O)N(C)CC(=O)N(C)[C@@H](CC(C)C)C(=O)N[C@@H](C(C)C)C(=O)N(C)[C@@H](CC(C)C)C(=O)N[C@@H](C)C(=O)N[C@H](C)C(=O)N(C)[C@@H](CC(C)C)C(=O)N(C)[C@@H](CC(C)C)C(=O)N(C)[C@@H](C(C)C)C(=O)N1C -1.45%, COc1ccc2nc(NC(=O)CSc3nnc(C)s3)sc2c1 -8.02%, Cn1cccc1C(=O)N1CCC2(CC1)CCN(c1ccncc1)CC2 -17.9%, Cn1c(CN2CCOCC2)nnc1SCc1ccccc1 0.914%, COc1cccc(Nc2ncc3ncc(=O)n(CCC#N)c3n2)c1 -9.1%, C/C(CC(=O)NC1CCCC1)=N\NC(=O)Cc1cccs1 -10.1%, Cc1ccccc1-c1nc(N(C)Cc2ccco2)c2ccccc2n1 -11% [at 2.29 µM]
